Source: PubChem (National Center for Advancing Translational Sciences (NCATS))
RGS4 inhibitor: human RGS4 inhibition | 0.039% of 390,000 active | Transcreener GDP fluorescence polarization, RGS4-accelerated GTP hydrolysis | P49798 | AID 504845 | Potency, µM (series often up to 114 µM), for the others: top-dose activity change, negative = inhibition, usual class: inhibitors; note: nearly all actives have a fitted effect of over 75% in size
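MLSMR compounds (23 nl, pin-transferred) preincubated 10 min at room temperature with a 500nM (2x) first reagent, then RGS4 at 900nM (2x) plus Transcreener GDP mix added; fluorescence polarization (620/688 nm) read before and after 90 min at 30 °C.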
IDH1 R132H inh: blocks human mutant IDH1 R132H enzyme | O75874 | IDH1-R132H enzyme, NADPH consumption, diaphorase/resazurin fluorescence | Potency, µM (highest dose often 76.6 µM), for inactives: at the highest dose activity change, negative = inhibition, most hits filed as inhibitors | 0.093% of 390,000 active | AID 602179; note: nearly all actives have a fitted effect of over 65% in size
Target sequence (O75874 whole entry R132H, stated change not applied): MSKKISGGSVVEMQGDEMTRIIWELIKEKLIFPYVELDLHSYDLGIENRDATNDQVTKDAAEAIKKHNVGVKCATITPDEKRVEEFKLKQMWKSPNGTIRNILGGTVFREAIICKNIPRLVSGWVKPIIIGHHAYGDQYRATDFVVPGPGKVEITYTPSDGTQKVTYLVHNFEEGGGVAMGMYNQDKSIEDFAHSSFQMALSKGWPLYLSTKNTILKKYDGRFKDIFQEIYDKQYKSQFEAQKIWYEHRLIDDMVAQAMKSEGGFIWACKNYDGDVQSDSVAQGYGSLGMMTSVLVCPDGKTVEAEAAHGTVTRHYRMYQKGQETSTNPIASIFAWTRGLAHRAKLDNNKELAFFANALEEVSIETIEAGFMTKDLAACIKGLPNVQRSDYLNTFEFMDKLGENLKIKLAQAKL
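IDH1-R132H (0.5 ug/mL) preincubated 30 min with compound, then NADPH (0.016 mM) and alpha-KG (2 mM) added; 80 min at RT, pH 7.5. Remaining NADPH coupled via diaphorase/resazurin to fluorescence (540/590 nm); concentration-response curves normalized to no-enzyme control.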
TrxR1 inh: inhibitors of rat thioredoxin reductase 1; O89049; recombinant rTrxR1, NADPH fluorescence consumption, selenite substrate; Potency, µM (doses to about 114 µM), without a hit: top-dose activity change, negative = inhibition, hits mostly inhibitors; 1% of 390,000 active; AID 588453; note: nearly all actives have a fitted effect of over 65% in size
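Rat TrxR1 (90 nM in the dispensed reagent) was pre-reduced with 400 uM NADPH for 5 min at room temperature, then incubated with compound for 15 min. After 400 uM selenite was added, NADPH fluorescence (Ex 340/Em 450 nm) was followed for 8 min.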
TrxR1 substrate: is turned over as a substrate by rat TrxR1. O89049. purified TrxR1 substrate turnover, NADPH consumption readout. Potency, µM (titrated, usually from 114 µM), without a hit: top-dose activity change, negative = substrate turnover. 0.01% of 390,000 active. AID 588456; note: nearly all actives have a fitted effect of over 50% in size
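Rat TrxR1, dispensed at 90 nM, was prereduced with 400 uM NADPH (final) for 5 min at ~22 deg C, then incubated with compound 15 min before 400 uM selenite. A first-read NADPH fluorescence drop versus no-compound background flagged substrates.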
Eya2 phos inh: inhibitors of human Eya2 phosphatase activity; Potency, µM (series often up to 76.9 µM), for inactives: at the top dose activity, negative = inhibition, most hits filed as inhibitors; O00167; 0.006% of 330,000 active; recombinant Eya2, OMFP fluorescence dephosphorylation (OMFP is methylfluorescein phosphate); AID 488837
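Eya2 protein (added as 0.2 uM solution) was preincubated with compound for 10 min at ambient temperature in 50 mM HEPES pH 7.5, 50 mM NaCl, 5 uM MgCl2, 0.05% BSA, 1 mM DTT. OMFP (added at 50 uM) then reacted 10 min; fluorescence read at 485/525 nm.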
An asterisk follows results filed as active; ? = inconclusive; . = not tested or not shown; ! = repeats disagree; [ ] = another dose, or the depositor's remark. Hits are enriched below; roughly 1.1% of the tested compounds scored in any of these assays. Calls come from the whole dose curve; as a rule, active = well fitted curve in the direction sought with a large enough effect; inconclusive = small, poorly fitted or top-dose-only effect, or another doubt; inactive = no such curve, though single readings can be large; an effect the other way counts as inactive or inconclusive. % is set by controls: 0 for no effect and ±100 for the full control effect; potency is the fitted concentration of half-maximal effect.

SMILES | RGS4 inhibitor | IDH1 R132H inh | TrxR1 inh | TrxR1 substrate | Eya2 phos inh
Cc1ccc(-c2csc(NC(=O)/C=C/c3ccco3)c2C(=O)O)cc1 | -38% | 36% | 35µM* | -6% | -7%
CCCCn1c(SCC(=O)N2CCCC2)nnc1-c1ccccc1 | 14% | 0% | 89µM* | -19% | 14%
Cc1cc(C)c(C(=O)N2CCCC(CNS(=O)(=O)c3cccs3)C2)o1 (stereo unspecified) | 9% | 6% | 5% | 7% | -3%
COC(=O)N1C(=O)[C@](c2ccsc2)(C(C)C)N1C(=O)OC | 4% | -8% | 25µM* | 5% | 5%
CC(C)(C)CC(C)(C)c1ccc(OCC(=O)N/N=C/c2ccc(S(=O)(=O)O)o2)cc1 | 1% | 2% | 12% | 10%[57.1 µM] | -8%
O=C(NCc1ccccc1)c1nc(S(=O)(=O)Cc2ccccc2)ncc1Cl | ? | -4% | 2.8µM*! | -2% | 6%
C[C@H](CO)N1C[C@H](C)[C@@H](CN(C)S(C)(=O)=O)Oc2ccc(NC(=O)C3CC3)cc2C1=O | -4% | 5% | 2% | 14% | -35%
CN(C)c1ccc(/C=C2\C(=O)/C(=C/c3ccc(N(C)C)cc3)c3ccccc32)cc1 | . | . | ? | -8% | .
O=C1CCCC2(O)C1C(c1cccc(Br)c1)NC(=O)N2Cc1ccccc1 (stereo unspecified) | -19% | 14% | 16µM* | 11% | -2%
CN1C(=O)CC(c2ccco2)Sc2ccccc21 (stereo unspecified) | -6% | 6% | 56µM* | -8% | -2%
COc1ccc(NC(=S)N2CCN(C(c3ccccc3)c3ccccc3)CC2)cc1OC | -52% | -1% | -10% | -10% | 7%
COC(=O)c1ccc(NC(=O)c2nc(S(=O)(=O)Cc3ccccc3F)ncc2Cl)cc1 | . | . | 8.9µM* | -1% | .
COc1ccccc1NC1=C(NC(C)=O)C(=O)c2ccccc2C1=O | ? | 3% | 4.5µM* | 5% | 2%
CCOC(=O)c1ccc(N2C(=O)c3n[nH]c(-c4ccco4)c3C2c2ccc(C)cc2)cc1 (stereo unspecified) | 2% | -22% | 6% | -12% | .
O=C1CS(=O)(=O)N(Cc2ccc(F)cc2)c2ccccc21 | -6% | 2% | 45µM* | -6% | -1%
CN(Cc1ccccc1)C(=O)COC(=O)/C=C/c1ccco1 | -21% | -3% | -78% | -9% | 10%
O=C1c2ccccc2NC(c2cccc([N+](=O)[O-])c2)N1O (stereo unspecified) | 16% | -4% | 18% | 0% | -7%
COc1ccc(CCC(=O)N2CCN(S(=O)(=O)c3cccc(Cl)c3)CC2)cc1 | 10% | -10% | -9% | -3% | 15%
NC(=O)c1ccccc1NCC(=O)c1ccc(Cl)cc1 | -14% | 52µM* | 1%[57.1 µM] | 7%[57.1 µM] | 2%
CCOC(=O)c1oc2ccccc2c1NC(=O)CCl | 38% | -9% | 22µM* | -10% | 1%
Cc1ccc(NN2C(=O)C=C(c3ccccc3)C2=O)cc1 | ? | -1% | 6.3µM* | -4% | -6%
CC(C)(C)c1ccc(OCC(=O)NCc2ccco2)c(Br)c1 | -43%[56.9 µM] | 11% | 11µM* | -2% | -24%
COc1ccc(-c2cc(OC(=O)c3ccc(Cl)cc3)c3c(C)oc(C)c3c(=O)c2)cc1 | -24% | 0% | 50µM* | -7% | .
O=C(Nc1ccc(Cl)cc1)N1CCC(CN2CCCC2)CC1 | 5% | 0% | -13% | 5% | .
COc1cc(C#Cc2c(-c3ccccc3)n(C)c3ccccc23)cc(OC)c1 | -1% | 1%[38.3 µM] | 45µM* | 36% | 0%
SMILES | RGS4 inhibitor | IDH1 R132H inh | TrxR1 inh | TrxR1 substrate | Eya2 phos inh
Cc1ccc(S(=O)(=O)CNC(=S)c2cccc(Cl)c2)cc1 | -48% | 8% | 14µM* | 4% | 2%
Cc1cc(NC(=O)CC(C)C)c(=O)n(Cc2ccccc2F)c1 | -27% | 17% | -20% | 14% | -15%
Nc1cccnc1Sc1ccc(Cl)cc1 | -29% | 16% | ? | 18% | -15%
Cc1cc(C)cc(N2C(=O)CC(Sc3ccccc3C(=O)O)C2=O)c1 (stereo unspecified) | -39% | 3% | -83% | 6%[57.1 µM] | ?
Cc1nc2scc(-c3ccco3)c2c(=O)n1/N=C/N(C)C | ? | 2% | 32µM* | 11% | -13%
CCCC(=O)NC(=S)Nc1cccc(NC(=O)c2ccccc2)c1 | -27% | 3% | 22µM* | -2% | 3%
CCOC(=O)/C=C/C(=O)Nc1cccc([N+](=O)[O-])c1 | ? | 1% | 4µM* | -13% | 0%
CCOC(=O)c1cc(=O)n2nc(-c3ccccc3F)nc2s1 | ? | -6% | 11µM* | 1%[57.1 µM] | 1%
